# Bioassay records from PubChem BioAssay.
# The list is not random: actives were taken first. Their share in the collection is about 7.1%.
# Marburg entry: Marburg virus entry inhibition | Marburg virus pseudotype entry/binding inhibition, cell-based | Potency, µM (doses to about 49.2 µM), without a hit: at the top dose activity change, negative = inhibition, actives largely listed as inhibitors | 6.5% of 18,000 active
# LASV entry inh: inhibitors of Lassa virus binding or entry into cells; AID 720533; Lassa virus pseudotyped entry inhibition, cell-based qHTS; 4.1% of 18,000 active; Potency, µM (titrated, usually from 49.2 µM), without a hit: at the top dose activity change, negative = inhibition, most hits filed as inhibitors
# * marks the source's active call; other numbers are inactive results; ? = inconclusive; . = no result given; ! = not confirmed by another sample; [ ] = remark or other dose. Calls follow the shape of the full dose curve; tested in HEK293 cells. % is scaled to controls: 0 for no effect and ±100 for the full control effect; potency is read from the fitted curve at half-maximal effect.
SMILES,Marburg entry,LASV entry inh
c1ccc2c(c1)OCC(C1=NCCN1)O2 (centres undefined),14µM*,?
CCN(CC)c1ccc(C(=C2C=CC(=[N+](CC)CC)C=C2)c2ccccc2)cc1,0.28µM*,0.32µM*
O=C(C=Cc1ccccc1)Nc1cccc(C(=O)NC2CC2)c1,115%,43%
C[C@@](N)(C(=O)O)c1ccc(S(=O)(=O)O)cc1,11%,4%
Cc1cnc(-n2ncc(C(=O)NCCc3cccnc3)c2C)nc1-c1ccc(F)cc1,?,-13%
O=S1(=O)c2cccc(Cl)c2OC[C@H](c2ccccc2)N1Cc1ccc(F)cc1F,?,-6%
C[C@]12O[C@H](C[C@]1(O)CO)n1c3ccccc3c3c4c(c5c6ccccc6n2c5c31)CNC4=O,1µM*,11µM*
CC(C)(C)NC[C@@H](O)COc1cccc2[nH]c(C#N)cc12,2%,-3%
CCN1C(=O)[C@@H]2[C@H]3[C@H](O)[C@H](O)CC(=NO[C@@H](C)c4cn([C@H](CO)Cc5ccccc5)nn4)[C@@H]3CC[C@H]2C1=O,-3%[8.59 µM],.
COCC(C)NCc1cc2ccc(OC)cc2nc1N1CCN(c2ccc(F)cc2)CC1 (centres undefined),11µM*,?
COc1cc2c(c(OC)c1)[C@H](C=Cc1ccccc1)[C@@H]([C@H](O)CO)OC2,17%[8.59 µM],1%[8.59 µM]
CCN(CC)CCOC(=O)C(c1ccccc1)C1CCCCC1 (centres undefined),?,-11%
CCN(CC)Cc1cc(Nc2ccnc3cc(Cl)ccc23)ccc1O,5µM*,?
CNc1ncnc2c1ncn2[C@@H]1O[C@H](CO)[C@@H](O)[C@@H]1O,7%[17.8 µM],-13%[17.8 µM]
Fc1ccc(C(OCCN2CCN(C/C=C/c3ccccc3)CC2)c2ccc(F)cc2)cc1,8.9µM*,16µM*
CC1=CC[C@@H](COc2ccccc2)O[C@@]2(C1)C(=O)Nc1cccc(Br)c12,4%[8.59 µM],41%[8.59 µM]
O=C1c2c(O)ccc(O)c2C(=O)c2c(NCCNCCO)ccc(NCCNCCO)c21,0.1µM*,0.32µM*
CN(C(=O)Cc1ccccc1)[C@H](CN1CCCC1)c1ccccc1,?,-2%
COC(=O)[C@@H]1CC[C@H](C)[C@@H](c2ccc(C)cc2)N1C(=O)c1ccc(C=NO[C@@H](C)c2cc(-c3c(C)cc(C)cc3C)no2)cc1,6%[8.59 µM],10%[8.59 µM]
COC(=O)N[C@H](C(C(=O)OC)=C(C)NCc1ccccc1)c1cccc(F)c1,-11%[8.59 µM],4%[8.59 µM]
COC(=O)C1=C(C(=O)OC)[C@@H]2N(C)c3ccccc3[C@@]23CCC(=O)N(Cc2ccco2)C3=N1,16%[8.59 µM],.
COc1ccc(COC(=O)NN=C2C[C@@H](O)[C@@H](O)[C@@H]3[C@H]4C(=O)N(c5ccc(F)cc5F)C(=O)[C@@H]4CC[C@H]23)cc1,30%[8.59 µM],1.3µM*
O=C(OC1Cc2c(O)cc(O)cc2OC1c1cc(O)c(=O)c2c(O)c(O)cc(C3Oc4cc(O)cc(O)c4CC3OC(=O)c3cc(O)c(O)c(O)c3)c2c1)c1cc(O)c(O)c(O)c1 (centres undefined),1.3µM*,-16%
Cc1ccc(O[C@@H]2[C@H](O)CO[C@H]2C=CC#Cc2ccc(C(C)(C)C)cc2)cc1,-35%[8.59 µM],.
COCC=CC1=CC2=CC(=O)C(C)(OC(=O)c3cnc4ccccc4n3)C(=O)C2=CN1CC(C)C (centres undefined),7%[8.59 µM],7%[8.59 µM]
SMILES,Marburg entry,LASV entry inh
COC[C@H]([C@@H](O)[C@@H](O)C(=O)NCC[C@@H](C)c1nc(/C=C/C[C@H]2OC3(C[C@H](O)[C@H]2C)OC([C@@H](C[C@@H](O)[C@@H](C)[C@@H](O)[C@@H](C)/C=C(C)/C(C)=C/C=C/C(C)=C\C#N)OC)[C@@H](OP(=O)(O)O)C3(C)C)co1)N(C)C (some centres undefined),0.11µM*,71µM*
CC(C)CCC[C@@H](C)[C@H]1CC(=O)C2=C3CC[C@H]4C[C@@H](O)CC[C@]4(C)[C@H]3CC[C@@]21C,25%,-23%
COC(=O)[C@H]1C[C@@]2(CC=C(C)C)C(=O)[C@@](CC=C(C)C)(C(=O)C(C(=O)c3ccccc3)=C2OC)C1(C)C,-31%[8.59 µM],-3%[8.59 µM]
CN(C)CCc1c[nH]c2ccc(O)cc12,-13%,-9%
CC(C)C1C(=O)N(Cc2cn(CC3CCCCC3)nn2)CCS(=O)(=O)N1Cc1ccc(-c2ccc(Cl)nc2)cc1 (centres undefined),?,11%
C[C@]12CC[C@@H]3c4ccc(O)cc4CC[C@H]3[C@@H]1CC[C@@H]2OC(=O)CCC1CCCC1,20%,28µM*!
CC#C[C@H](C)[C@@H](OCOC)[C@H](C[C@H](C)Cc1cc(Br)cc(OCc2ccccc2)c1OC)OC,-10%[8.59 µM],-3%[8.59 µM]
O=c1[nH]c2ccccc2n1C1CCN(Cc2ccc(-c3[nH]c4cc5ncnc5cc4nc3-c3ccccc3)cc2)CC1,7.1µM*,18µM*
COC(=O)C1=C(C)N(Cc2ccccc2)C(=NCc2cc(OC)c(OC)c(OC)c2)NC1CCc1ccccc1 (centres undefined),?,-19%[8.59 µM]
O=c1n(CCCN2CCN(c3cccc(Cl)c3)CC2)nc2ccccn12,10%,0%
COC(=O)C1=C(C(=O)OC)[C@@H]2N(CC=C(C)C)c3ccccc3[C@@]23CCC(=O)N(CCc2ccccn2)C3=N1,12%[8.59 µM],-28%[8.59 µM]
Cc1cc(=O)oc2cc(NC(=O)C(CCCCN)NC(=O)C(CC3CCCCC3)NC(=O)OCC3c4ccccc4-c4ccccc43)ccc12 (centres undefined),22%,5%
Cc1nc(-c2ccccc2)n2nc(NCCCN3CCOCC3)ncc12,-29%,.
COc1ccc(/C=C/C(=O)O)cc1OC,11%,35%
COC(=O)N[C@H](CC(C)=O)c1ccc(F)cc1,36%[8.59 µM],1%[8.59 µM]
CCCCCC(=O)N1C[C@H](n2cc(C3CC3)nn2)[C@@H](O)C[C@H]1c1ccc(Cl)cc1,-13%,?
OC[C@H]1O[C@@H](n2cnc3cncnc32)[C@H](O)[C@@H]1O,3.2µM*,7.9µM*
CCOC(=O)C1=C[C@@]2(CC)CCCN3CCc4c(n1c1ccccc41)C32 (some centres undefined),10µM*,-7%
COc1cc2c(cc1OC)[C@@H]1O[C@](CCCCN3C(=O)c4ccccc4C3=O)(C2)OC2=C1C(=O)CCC2,-17%[8.59 µM],.
